The supplement of paper PMC10037445
Where “and” joins values, the source holds several entries; their conditions need not be identical. Equal entries are not always repeated. The full ranking holds about 2,900 compounds; the median of “NF-kB SEAP reporter activity, fold change vs agonist alone” is about 0.99, and the highest 2% start at about 2.6. The entries come from a sample that favours the highest values as a whole.

Key:
RAW-Dual [1] = assay: NF-kB SEAP reporter activity, fold change vs agonist alone; higher = enhanced NF-kB activity; settings: library stock concentration (final ~1000-fold dilution): 10 mM
In short: (§1)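 After 50 nL of library stock was delivered by pin tool to RAW-Dual macrophages (50,000 cells/well, DMEM, 384-well plates), a PRR agonist was added 1 h later and the plates were kept at 37 °C, 5% CO2. Twenty hours later, IRF was read from supernatant by QuantiLuc luminescence and NF-κB by QuantiBlue absorbance at 620 nm. Reporter activity is stated as fold change over agonist-alone wells. Wells with IncuCyte confluency under 70% of agonist controls in both mask sets were counted as cytotoxic.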

RAW-Dual [2] = assay: NF-kB SEAP reporter activity, fold change vs agonist alone; cytotoxicity flag (confluency mask): not cytotoxic; library stock concentration (final ~1000-fold dilution): 10 mM; higher = enhanced NF-kB activity
In short: as §1

RAW-Dual [3] = assay: NF-kB SEAP reporter activity, fold change vs agonist alone; cytotoxicity flag (confluency mask): cytotoxic (confluency <70% of control); library stock concentration (final ~1000-fold dilution): 10 mM; higher = enhanced NF-kB activity
In short: as §1

[4] = cytotoxicity flag (confluency mask): not cytotoxic, agonist: Imiquimod (TLR7) […]
[5] = cytotoxicity flag (confluency mask): not cytotoxic, agonist: MPLA (TLR4) […]
[6] = agonist: ODN 1826 (TLR9) 0.5 ug/mL
[7] = agonist: Pam2CSK4 (TLR2/6) 0.1 ug/mL
[8] = agonist: Pam3CSK4 (TLR2/1) 0.1 ug/mL

With COc1cc(C)[nH]c(=O)c1CNC(=O)c1c(C)n(C(C)C2CCOCC2)c2ccccc12 (configuration not stated) the “NF-kB SEAP reporter activity” value (RAW-Dual [1]; [4]) was 0.902, the “NF-kB SEAP reporter activity” value (RAW-Dual [1]; [5]) was 1.02 and the “NF-kB SEAP reporter activity” value (RAW-Dual [2]; agonist: LPS (TLR4) 0.1 ug/mL) was 1.26. For the same compound, the “NF-kB SEAP reporter activity” value (RAW-Dual [2]; [6]) was 1.05, the “NF-kB SEAP reporter activity” value (RAW-Dual [2]; [7]) was 0.992 and the “NF-kB SEAP reporter activity” value (RAW-Dual [2]; [8]) was 0.786.

For Cl[Te]1(Cl)(Cl)OCCO1.N, the “NF-kB SEAP reporter activity” value (RAW-Dual [1]; [4]) was 0.792, the “NF-kB SEAP reporter activity” value (RAW-Dual [1]; [5]) was 0.899 and the “NF-kB SEAP reporter activity” value (RAW-Dual [2]; agonist: LPS (TLR4) 0.1 ug/mL) was 1.39. The “NF-kB SEAP reporter activity” value (RAW-Dual [2]; [6]) was 0.846, the “NF-kB SEAP reporter activity” value (RAW-Dual [2]; [7]) was 0.912 and the “NF-kB SEAP reporter activity” value (RAW-Dual [2]; [8]) was 1.28.

CCCCCCC[n+]1ccc(-c2cc[n+](CCCCCCC)cc2)cc1 was tested, and the “NF-kB SEAP reporter activity” value (RAW-Dual [1]; [4]) was 1.32, the “NF-kB SEAP reporter activity” value (RAW-Dual [1]; [5]) was 2.11 and the “NF-kB SEAP reporter activity” value (RAW-Dual [2]; agonist: LPS (TLR4) 0.1 ug/mL) was 3.95. The “NF-kB SEAP reporter activity” value (RAW-Dual [2]; [6]) was 1.17, the “NF-kB SEAP reporter activity” value (RAW-Dual [2]; [7]) was 1.02 and the “NF-kB SEAP reporter activity” value (RAW-Dual [2]; [8]) was 1.14.

CCCCCc1cc(O)cc(O)c1 was tested, and the “NF-kB SEAP reporter activity” value (RAW-Dual [1]; [5]) was 0.946, the “NF-kB SEAP reporter activity” value (RAW-Dual [2]; agonist: LPS (TLR4) 0.1 ug/mL) was 1.11 and the “NF-kB SEAP reporter activity” value (RAW-Dual [2]; [6]) was 0.427. The “NF-kB SEAP reporter activity” value (RAW-Dual [2]; [7]) was 0.966 and the “NF-kB SEAP reporter activity” value (RAW-Dual [2]; [8]) was 0.739.

With O=C([O-])C(Cl)Cl.[Na+] the “NF-kB SEAP reporter activity” value (RAW-Dual [2]; agonist: LPS (TLR4) 0.1 ug/mL) was 1.11 and 0.906, the “NF-kB SEAP reporter activity” value (RAW-Dual [2]; [6]) was 1.14 and 0.982 and the “NF-kB SEAP reporter activity” value (RAW-Dual [2]; [7]) was 1.11 and 0.989. For the same compound, the “NF-kB SEAP reporter activity” value (RAW-Dual [2]; [8]) was 1.19 and 1.32.

With CCNc1nc(Cl)nc(NC(C)C)n1 the “NF-kB SEAP reporter activity” value (RAW-Dual [1]; [5]) was 1.29, the “NF-kB SEAP reporter activity” value (RAW-Dual [2]; agonist: LPS (TLR4) 0.1 ug/mL) was 1.55 and the “NF-kB SEAP reporter activity” value (RAW-Dual [2]; [6]) was 1.4. The “NF-kB SEAP reporter activity” value (RAW-Dual [2]; [7]) was 1.5 and the “NF-kB SEAP reporter activity” value (RAW-Dual [2]; [8]) was 1.67.

COc1ccc2c(c1OC)CN1CCc3cc4c(cc3C1C2)OCO4 (configuration not stated) was tested, and the “NF-kB SEAP reporter activity” value (RAW-Dual [1]; [5]) was 1, the “NF-kB SEAP reporter activity” value (RAW-Dual [2]; agonist: LPS (TLR4) 0.1 ug/mL) was 1.21 and the “NF-kB SEAP reporter activity” value (RAW-Dual [2]; [6]) was 1.04. The “NF-kB SEAP reporter activity” value (RAW-Dual [2]; [7]) was 0.89 and the “NF-kB SEAP reporter activity” value (RAW-Dual [2]; [8]) was 1.26.

With COc1cc(C2c3cc4c(cc3C(O)C3COC(=O)C23)OCO4)cc(OC)c1O (configuration not stated) the “NF-kB SEAP reporter activity” value (RAW-Dual [1]; [4]) was 2.53, the “NF-kB SEAP reporter activity” value (RAW-Dual [1]; [5]) was 2.24 and the “NF-kB SEAP reporter activity” value (RAW-Dual [2]; agonist: LPS (TLR4) 0.1 ug/mL) was 3.91. For the same compound, the “NF-kB SEAP reporter activity” value (RAW-Dual [2]; [6]) was 3.47, the “NF-kB SEAP reporter activity” value (RAW-Dual [2]; [7]) was 2.24 and the “NF-kB SEAP reporter activity” value (RAW-Dual [2]; [8]) was 2.24.

In the case of COc1cc(C2c3cc4c(cc3C(O)C3COC(=O)C23)OCO4)cc(OC)c1OC (configuration not stated), the “NF-kB SEAP reporter activity” value (RAW-Dual [1]; cytotoxicity flag (confluency mask): cytotoxic (confluency <70% of control), agonist: Imiquimod (TLR7) […]) is reported as 1.61, the “NF-kB SEAP reporter activity” value (RAW-Dual [1]; cytotoxicity flag (confluency mask): cytotoxic (confluency <70% of control), agonist: MPLA (TLR4) […]) is reported as 1.92 and the “NF-kB SEAP reporter activity” value (RAW-Dual [3]; agonist: LPS (TLR4) 0.1 ug/mL) is reported as 5.49. The “NF-kB SEAP reporter activity” value (RAW-Dual [3]; [6]) was 2.81, the “NF-kB SEAP reporter activity” value (RAW-Dual [3]; [7]) was 1.6 and the “NF-kB SEAP reporter activity” value (RAW-Dual [3]; [8]) was 2.18.

With CC[N+](C)(CC)CCOC(=O)C(O)(c1ccccc1)c1ccccc1 the “NF-kB SEAP reporter activity” value (RAW-Dual [1]; [5]) was 1.01, the “NF-kB SEAP reporter activity” value (RAW-Dual [2]; agonist: LPS (TLR4) 0.1 ug/mL) was 0.821 and the “NF-kB SEAP reporter activity” value (RAW-Dual [2]; [6]) was 0.989. The “NF-kB SEAP reporter activity” value (RAW-Dual [2]; [7]) was 0.934 and the “NF-kB SEAP reporter activity” value (RAW-Dual [2]; [8]) was 1.39.

With COc1cc(-n2c(S)nc3ccccc3c2=O)c(Cl)cc1Cl the “NF-kB SEAP reporter activity” value (RAW-Dual [1]; [4]) was 0.851, the “NF-kB SEAP reporter activity” value (RAW-Dual [1]; [5]) was 0.953 and the “NF-kB SEAP reporter activity” value (RAW-Dual [2]; agonist: LPS (TLR4) 0.1 ug/mL) was 1.4. For the same compound, the “NF-kB SEAP reporter activity” value (RAW-Dual [2]; [6]) was 0.842, the “NF-kB SEAP reporter activity” value (RAW-Dual [2]; [7]) was 0.849 and the “NF-kB SEAP reporter activity” value (RAW-Dual [2]; [8]) was 0.826.

In the case of CCC1(c2c[nH]cn2)Cc2ccccc2C1.Cl, the “NF-kB SEAP reporter activity” value (RAW-Dual [1]; [5]) is reported as 0.931, the “NF-kB SEAP reporter activity” value (RAW-Dual [2]; agonist: LPS (TLR4) 0.1 ug/mL) is reported as 0.796 and the “NF-kB SEAP reporter activity” value (RAW-Dual [2]; [6]) is reported as 0.745. The “NF-kB SEAP reporter activity” value (RAW-Dual [2]; [7]) was 0.9 and the “NF-kB SEAP reporter activity” value (RAW-Dual [2]; [8]) was 0.997.

For CN1C2CCC1CC(=O)C2, the “NF-kB SEAP reporter activity” value (RAW-Dual [1]; [4]) was 1.66, the “NF-kB SEAP reporter activity” value (RAW-Dual [1]; [5]) was 1.16 and the “NF-kB SEAP reporter activity” value (RAW-Dual [2]; agonist: LPS (TLR4) 0.1 ug/mL) was 0.911. For the same compound, the “NF-kB SEAP reporter activity” value (RAW-Dual [2]; [6]) was 1.6, the “NF-kB SEAP reporter activity” value (RAW-Dual [2]; [7]) was 1 and the “NF-kB SEAP reporter activity” value (RAW-Dual [2]; [8]) was 1.54.

For CCC1CN2CCC3(C(=O)Nc4ccccc43)C2CC1/C(=C\OC)C(=O)OC (configuration not stated), the “NF-kB SEAP reporter activity” value (RAW-Dual [1]; [4]) was 0.907, the “NF-kB SEAP reporter activity” value (RAW-Dual [1]; [5]) was 1.25 and the “NF-kB SEAP reporter activity” value (RAW-Dual [2]; agonist: LPS (TLR4) 0.1 ug/mL) was 1.1. The “NF-kB SEAP reporter activity” value (RAW-Dual [2]; [6]) was 0.873, the “NF-kB SEAP reporter activity” value (RAW-Dual [2]; [7]) was 0.87 and the “NF-kB SEAP reporter activity” value (RAW-Dual [2]; [8]) was 0.852.
